Screening data deposited in PubChem by several laboratories.
Mtb FBA inh: inhibitors of M. tuberculosis fructose-bisphosphate aldolase; inhibition, % at 1 µM; AID 588726; P9WQA3; purified M. tuberculosis FBA, fluorescence read-out; hit rate 2.3% among 360,000
Target sequence (P9WQA3 whole entry, looked up): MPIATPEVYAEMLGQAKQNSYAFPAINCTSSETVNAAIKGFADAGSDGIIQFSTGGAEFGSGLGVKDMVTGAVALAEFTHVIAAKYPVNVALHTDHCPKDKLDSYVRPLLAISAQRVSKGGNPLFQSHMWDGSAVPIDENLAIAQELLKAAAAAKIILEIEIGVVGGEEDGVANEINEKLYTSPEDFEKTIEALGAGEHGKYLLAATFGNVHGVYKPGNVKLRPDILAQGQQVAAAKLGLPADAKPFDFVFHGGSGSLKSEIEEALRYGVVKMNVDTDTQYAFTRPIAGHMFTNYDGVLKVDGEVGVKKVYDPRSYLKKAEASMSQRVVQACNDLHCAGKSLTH
Y pestis TopoI: inhibitors of Yersinia pestis topoisomerase I; Y. pestis Topo-I cleavage product accumulation, plate reader; activity, % at 10 µM; hit rate 0.064% among 360,000; AID 504884; in the data active = activity above about 50%, passing the limit was not always enough
TcdB GH inh: TcdB glycohydrolase inhibition; TcdB glycohydrolase enzymatic assay, plate reader; inhibition, % at 9.99 µM; hit rate 0.24% among 350,000; in the data active = inhibition above about 10%
PrPC TRFRET: inhibitors of human cell surface prion protein PrPC | hit rate 0.43% among 370,000 | P04156 | inhibition, % at 13.8 µM | AID 720596 | TR-FRET read-out; in the data active = inhibition above about 24%
GDH-TPI counter-1: inhibits GDH-TPI coupling enzymes, artifact for Mtb FBA screen | GDH-TPI coupled enzyme counterscreen, NADH absorbance | inhibition, % at 4.8 µM | AID 588335 | hit rate 1.2% among 360,000; in the data active = inhibition above about 30%
Mtb FBA inh conf: confirmation of M. tuberculosis fructose-bisphosphate aldolase inhibitors; shares compounds with Mtb FBA inh; purified M. tuberculosis FBA, fluorescence read-out; inhibition, % at 1 µM; hit rate 78% among 5,600; AID 651616
GDH-TPI counter-2: counter-screen for M. tuberculosis FBA inhibitors: GDH-TPI coupled enzyme inhibition. inhibition, % at 1 µM. AID 652141. shares compounds with Mtb FBA inh. GDH-TPI coupled enzyme counterscreen, fluorescence. hit rate 81% among 5,600; in the data active = inhibition above about 10%
Hits are given with their value; n = inactive; x = no result shown; + = active, no number. This is a sample that favours compounds with a hit; in the whole collection about 3.2% have one here. Rule as the data show it, unless noted: active = inhibition above about 27%; inactive = the rest.

SMILES | Mtb FBA inh | Y pestis TopoI | TcdB GH inh | PrPC TRFRET | GDH-TPI counter-1 | Mtb FBA inh conf | GDH-TPI counter-2
COc1ccc(C(=O)c2ccc(OC)cc2OC)cc1 | n | n | n | n | n | x | x
Cc1coc2c1c(C)cc1oc(=O)c(CC(=O)N[C@H](C(=O)O)C(C)C)c(C)c12 | 76.5 | n | n | n | n | 51.5 | 48.6
COc1ccc(-c2oc3ccc(N4CCOCC4)cc3c2C#Cc2ccc(N)cc2)cc1 | 44 | n | x | n | n | 49 | 48
CN1C(=O)c2ccccc2N(C)C1c1ccc2c(c1)OCO2 (configuration not stated) | 101 | n | x | n | n | 63 | 39
CCc1ccccc1NC(=O)COc1ccc2oc(-c3ccc(OC)cc3)cc(=O)c2c1 | 35 | n | n | n | n | 75 | 52
COCCCNC(=S)N/N=C/c1ccc2c(c1)OCO2 | n | n | n | n | n | x | x
CC(C)NC(=O)Nc1ccc2c(c1)C(=O)N([C@@H](C)CO)C[C@@H](C)[C@@H](CN(C)S(=O)(=O)c1ccc(Cl)cc1)OCCCC[C@H](C)O2 | x | x | n | x | x | x | x
O=C(C[C@@H]1C=C[C@H](NC(=O)C2CCC2)[C@@H](CO)O1)NCCCN1CCOCC1 | x | x | n | x | x | x | x
O=C1N/C(=N\N=C\c2cccs2)SC1Cc1ccc(Cl)c(Cl)c1 (configuration not stated) | n | n | n | n | n | x | x
NS(=O)(=O)c1ccc(NC(=O)COC(=O)COc2ccc3ccccc3c2)cc1 | 42 | n | n | n | n | 55 | 37
Cc1ccc(S(=O)(=O)Nc2ccc3c(c2)C(=O)N([C@@H](C)CO)C[C@H](C)[C@@H](CN(C)C(=O)Nc2ccc4c(c2)OCO4)OCCCC[C@@H](C)O3)cc1 | x | x | n | x | x | x | x
CN(C)CCCN(Cc1cc2cc3c(cc2[nH]c1=O)OCO3)C(=S)NCc1ccco1 | 27 | n | n | n | n | + | +
Cc1cc(OCC(=O)N[C@@H](Cc2c[nH]c3ccccc23)C(=O)O)c2c(C)c(C)c(=O)oc2c1 | n | n | n | n | n | x | x
O=C(Oc1c(-c2ccccc2)oc2ccccc2c1=O)c1ccccc1 | n | n | x | n | n | x | x
Cc1cccn2c(=O)c3cc(C#N)c(=N)n(CCCN4CCOCC4)c3nc12 | 62 | n | x | n | n | + | +
CC1=CC2=NC(=O)CC(C)(C(=O)N(CC(=O)NC3CCCC3)Cc3ccc(Cl)cc3)N2C=C1 (configuration not stated) | 58 | n | n | n | n | 115 | 122
O=C(NCC[C@@H]1CC[C@H](NS(=O)(=O)c2cccc(F)c2)[C@H](CO)O1)C1CCC1 | x | x | n | x | x | x | x
Cc1ccc(S(=O)(=O)Nc2ccccc2C(=O)Nc2ccc(S(=O)(=O)Nc3nccc(C)n3)cc2)cc1 | 66.2 | n | x | n | n | 35.0 | 20.2
O=C(CSc1nnc(-c2ccccn2)n1Cc1ccccc1)N1CCCC1 | 84.0 | n | x | n | n | 101.3 | 68.4
Cc1ccccc1-c1nnc(-c2cccs2)o1 | 29 | n | n | n | n | 165 | 128
O=C(C1CC1)N1C[C@@H]2[C@H](c3ccccc31)[C@H](CO)N2C(=O)Nc1cccc(F)c1 | x | x | n | x | x | x | x
Cc1ccc2nc(-c3ccccc3)cn2c1 | 37 | n | x | n | n | 99 | 88
COc1ccc(C2CC(c3ccccc3)=NN2C(=O)c2ccc(F)cc2)cc1 (configuration not stated) | n | n | n | n | n | x | x
O=c1cc(-c2ccc(O)cc2)oc2ccccc12 | n | n | n | n | n | x | x
CC(C)Cn1cc(C(=O)NCc2cccs2)c2c3ccccc3n(C)c2c1=O | 34 | n | x | n | n | 192 | 144
SMILES | Mtb FBA inh | Y pestis TopoI | TcdB GH inh | PrPC TRFRET | GDH-TPI counter-1 | Mtb FBA inh conf | GDH-TPI counter-2
COC(=O)N/N=C/c1c[nH]c2ccccc12 | n | n | n | n | n | x | x
Cc1ccc(C)c(NC(=O)Cn2c(=O)n(-c3ccc(CC(=O)NCC4CCCO4)cc3)c(=O)c3ccccc32)c1 (configuration not stated) | x | x | n | n | x | x | x
CC(Oc1ccc2c3c(c(=O)oc2c1)CCCC3)C(=O)NCCN1CCOCC1 (configuration not stated) | 51 | n | n | n | n | 76 | 61
O=C(CCNC(=O)c1ccc(Cl)cc1)NCCC1=CCCCC1 | n | n | n | n | n | x | x
O=C(C[C@@H]1CC[C@H](NC(=O)Nc2ccc3c(c2)OCO3)[C@@H](CO)O1)NCc1ccc2c(c1)OCO2 | x | x | n | x | x | x | x
Fc1ccc(-c2cnc(-c3cccs3)o2)cc1 | 61 | n | x | n | n | 81 | 71
CCN(CC)CCN(C(=O)c1ccc2c(c1)OCCO2)c1nc2cc3c(cc2s1)OCO3 | n | n | n | n | n | x | x
CCc1cc(=O)oc2cc(C)cc(OCC(=O)NCCN3CCOCC3)c12 | 61 | n | n | n | n | 52 | 66
O=C(NCCN1CCCCC1)[C@@H]1[C@@H](CO)[C@@H]2Cn3c(cccc3=O)[C@@H]2N1Cc1ccccn1 | x | x | n | x | x | x | x
COc1ccc(-c2cc(C(=O)O)c3ccccc3n2)c(OC)c1 | n | n | x | n | n | x | x
CCCc1cc(=O)oc2cc(C)cc(OCC(=O)NCCN3CCOCC3)c12 | 67 | n | n | n | n | n | n
COc1ccc(C#Cc2ccc([C@H]3[C@H]4CN(C(=O)c5ccc(F)cc5)CC(=O)N4[C@H]3CO)cc2)cc1 | x | x | n | x | x | x | x
COc1ccc(CC(=O)NCC2CCCCC2)cc1OC | 28 | n | n | n | n | n | n
Cc1nc(N2CCOCC2)c(C#N)c2c1COC(C)(C)C2 | 51.1 | n | x | n | n | n | n
C[C@@H]1CCCCO[C@@H](CN(C)C(=O)Cc2ccccc2)[C@@H](C)CN([C@H](C)CO)C(=O)c2cc(NS(=O)(=O)c3ccc(F)cc3)ccc2O1 | x | x | n | x | x | x | x
CSc1ccc(C=NNc2ccc(S(=O)(=O)Nc3ccccc3C(=O)O)cc2[N+](=O)[O-])cc1 | n | n | n | n | n | x | x
Cc1cc(=O)oc2cc(OCC(=O)OCC(=O)Nc3ccc(C(C)C)cc3)ccc12 | 29 | n | n | n | n | 86 | 69
O=C(NC1CCCCC1)N1CC(=O)N2[C@H](CO)[C@@H](c3ccc(-c4cccc(F)c4)cc3)[C@@H]2C1 | x | x | n | x | x | x | x
CCOC(=O)c1c(NC(=O)c2c(N)n(CCCOC)c3nc4ccccc4nc23)sc2c1CCCC2 | n | n | n | n | n | x | x
CN(C)Cc1cn(CC[C@H]2CC[C@@H](NS(=O)(=O)c3ccc(-c4ccccc4)cc3)[C@H](CO)O2)nn1 | x | x | n | x | x | x | x
Cc1cccc(NC(=O)c2cc3c(=O)n4ccccc4nc3n(CC(C)C)c2=N)c1 | n | n | n | n | n | x | x
COC(=O)C(C)NC(=S)N1CCN(c2c(F)cc3c(=O)c(C(=O)O)cn(C4CC4)c3c2OC)CC1C (configuration not stated) | 30 | n | n | n | n | + | +
CC(=O)Oc1ccc2c(C)c(CC(=O)N3CCN(C(=O)C4COc5ccccc5O4)CC3)c(=O)oc2c1C (configuration not stated) | 43.6 | n | n | n | n | n | n
